Assay results published in PubChem BioAssay (Tox21).
Results filed as inconclusive are left out. Where a call stands in place of a potency, no number is given. Activity calls are given as the source filed them. Unless noted, calls follow the shape of the dose curve; as a rule, active = well fitted curve in the direction sought with a large enough effect in the repeat runs; inconclusive = weak or mixed curves; inactive = no such curve, though single readings can be large; an effect the other way counts as inactive or inconclusive. Non-standard residues stand in square brackets, D forms with d. Residues, ends and D or L forms follow the SMILES beside them. pGlu = O=C1CC[C@@H](C(=O)O)N1; Thz = O=C(O)[C@@H]1CSCN1

How the values were obtained:
[1] = qHTS assay to test for compound auto fluorescence at 535 nm (green) in HEK293 cells (AID 720680)
[2] = qHTS assay to test for compound auto fluorescence at 460 nm (blue) in HEK293 cell free culture (AID 720681)
How it was run: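 Blue fluorescence (Ex 405/Em 460 nm, triamterene-equivalent) was read immediately after pin transfer of compound or DMSO into medium (DMEM, 10% FBS) without cells.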

[3] = qHTS assay to test for compound auto fluorescence at 535 nm (green) in HEK293 cell free culture (AID 720682)
How it was run: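 Compounds were pin-transferred into cell-free DMEM with 10% FBS, and green fluorescence was read at excitation 485 nm and emission 535 nm. Intensities were expressed as fluorescein-equivalent values.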

[4] = qHTS assay to test for compound auto fluorescence at 590 nm (red) in HEK293 cell free culture (AID 720683)
How it was run: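 Red-channel autofluorescence of compounds in culture medium (DMEM, 10% FBS), no cells, measured at 540/590 nm. Rose Bengal sodium is the reference fluorophore for equivalence.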

[5] = qHTS assay to test for compound auto fluorescence at 590 nm (red) in HepG2 cell free culture (AID 720684)
How it was run: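 Steps: dispense MEM/10% FBS medium, no cells; pin compound or DMSO vehicle; read red channel, Ex/Em 540/590 nm. Output given as Rose Bengal sodium equivalents.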

[6] = qHTS assay to test for compound auto fluorescence at 460 nm (blue) in HepG2 cell free culture (AID 720685)
How it was run: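 Compound (23 nL) or DMSO pinned into cell-free MEM with 10% FBS; blue fluorescence read at 405/460 nm excitation/emission, expressed as auto-fluorescence equivalency to triamterene.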

[7] = qHTS assay to test for compound auto fluorescence at 535 nm (green) in HepG2 cell free culture (AID 720686)
[8] = qHTS assay to test for compound auto fluorescence at 460 nm (blue) in HepG2 cells (AID 720687)
How it was run: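 Blue-channel autofluorescence (Ex/Em 405/460 nm, triamterene-equivalent) was measured after 1 hr compound exposure at 37 C, 5% CO2. Cells were HepG2, plated overnight at 37 C in MEM plus 10% FBS.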

[9] = biological target: Glucocorticoid receptor (Homo sapiens) (UniProt P04150); assay: qHTS assay to identify small molecule agonists of the glucocorticoid receptor (GR) signaling pathway (AID 720691; active = well fitted activation curve with a large enough effect in the signal ratio in the repeat runs, not every such curve was filed as active; the % refers to the signal ratio; also: potency is read from the fitted curve at half-maximal effect); details: GR-bla HeLa, beta-lactamase reporter ratio, 18 h; activation: at 62.4 µM (top of the series)
Chain of Glucocorticoid receptor (Homo sapiens) (P04150 whole entry, looked up): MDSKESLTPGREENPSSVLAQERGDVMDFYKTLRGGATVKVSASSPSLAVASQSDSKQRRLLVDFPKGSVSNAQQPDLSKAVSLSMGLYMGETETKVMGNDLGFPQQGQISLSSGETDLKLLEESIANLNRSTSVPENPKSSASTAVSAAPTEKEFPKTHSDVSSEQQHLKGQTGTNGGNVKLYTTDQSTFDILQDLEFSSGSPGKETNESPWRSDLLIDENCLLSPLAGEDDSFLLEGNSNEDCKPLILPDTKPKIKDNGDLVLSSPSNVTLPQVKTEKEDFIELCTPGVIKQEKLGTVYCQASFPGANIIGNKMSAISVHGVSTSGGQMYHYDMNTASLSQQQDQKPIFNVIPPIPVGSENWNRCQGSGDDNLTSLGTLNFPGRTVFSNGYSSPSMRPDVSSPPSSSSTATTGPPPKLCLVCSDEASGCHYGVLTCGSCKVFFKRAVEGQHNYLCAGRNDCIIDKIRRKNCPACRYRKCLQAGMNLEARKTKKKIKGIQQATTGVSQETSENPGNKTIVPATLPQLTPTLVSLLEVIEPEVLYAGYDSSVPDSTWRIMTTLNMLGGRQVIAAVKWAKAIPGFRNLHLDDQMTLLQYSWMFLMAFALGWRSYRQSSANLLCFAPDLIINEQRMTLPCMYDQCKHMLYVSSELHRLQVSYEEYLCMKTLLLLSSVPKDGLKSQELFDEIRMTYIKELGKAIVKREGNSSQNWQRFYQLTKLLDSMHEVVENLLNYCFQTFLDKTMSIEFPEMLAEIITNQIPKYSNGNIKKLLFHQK
How it was run: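 GR-bla HeLa cells (beta-lactamase reporter under glucocorticoid response element) were plated 4 h at 37 C/5% CO2, given compounds in DMSO, and incubated 18 h at 37 C. LiveBLAzer B/G FRET substrate was added for 2 h at room temperature, then fluorescence intensity read.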

[10] = qHTS assay to identify small molecule antagonists of the glucocorticoid receptor (GR) signaling pathway - cell viability counter screen (AID 720693); also: nearly all actives have a fitted effect of over 55% in size
[11] = qHTS assay for identifying genotoxic compounds that show differential cytotoxicity against isogenic chicken DT40 cell lines with known DNA damage response pathways - wild type cell line (AID 743012); also: nearly all actives have a fitted effect of over 60% in size; also: potency is read from the fitted curve at half-maximal effect
How it was run: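 Parental DNA repair-proficient DT40 cells, 300 per well, were pre-incubated ~0.5 h at 37 C/5% CO2, pin-dosed with compounds in DMSO, then incubated 40 h. Viability was read as CellTiter-Glo luminescence after 30 min at room temperature.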

[12] = qHTS assay for identifying genotoxic compounds that show differential cytotoxicity against isogenic chicken DT40 cell lines with known DNA damage response pathways - Rev3 mutant cell line (AID 743014); also: nearly all actives have a fitted effect of over 55% in size; also: potency is read from the fitted curve at half-maximal effect
[13] = qHTS assay for identifying genotoxic compounds that show differential cytotoxicity against isogenic chicken DT40 cell lines with known DNA damage response pathways - Rad54/Ku70 mutant cell line (AID 743015); also: nearly all actives have a fitted effect of over 60% in size; also: potency is read from the fitted curve at half-maximal effect
[14] = qHTS assay to identify small molecule antagonists of the androgen receptor (AR) signaling pathway - cell viability counter screen (AID 743033; also: nearly all actives have a fitted effect of over 45% in size)
[15] = biological target: Androgen receptor (Homo sapiens) (UniProt P10275); assay: qHTS assay to identify small molecule agonists of the androgen receptor (AR) signaling pathway (AID 743036; active = well fitted activation curve with a large enough effect in the signal ratio in the repeat runs, with a control signal flat, not every such curve was filed as active; the % refers to the signal ratio)
Chain of Androgen receptor (Homo sapiens) (P10275 whole entry, looked up): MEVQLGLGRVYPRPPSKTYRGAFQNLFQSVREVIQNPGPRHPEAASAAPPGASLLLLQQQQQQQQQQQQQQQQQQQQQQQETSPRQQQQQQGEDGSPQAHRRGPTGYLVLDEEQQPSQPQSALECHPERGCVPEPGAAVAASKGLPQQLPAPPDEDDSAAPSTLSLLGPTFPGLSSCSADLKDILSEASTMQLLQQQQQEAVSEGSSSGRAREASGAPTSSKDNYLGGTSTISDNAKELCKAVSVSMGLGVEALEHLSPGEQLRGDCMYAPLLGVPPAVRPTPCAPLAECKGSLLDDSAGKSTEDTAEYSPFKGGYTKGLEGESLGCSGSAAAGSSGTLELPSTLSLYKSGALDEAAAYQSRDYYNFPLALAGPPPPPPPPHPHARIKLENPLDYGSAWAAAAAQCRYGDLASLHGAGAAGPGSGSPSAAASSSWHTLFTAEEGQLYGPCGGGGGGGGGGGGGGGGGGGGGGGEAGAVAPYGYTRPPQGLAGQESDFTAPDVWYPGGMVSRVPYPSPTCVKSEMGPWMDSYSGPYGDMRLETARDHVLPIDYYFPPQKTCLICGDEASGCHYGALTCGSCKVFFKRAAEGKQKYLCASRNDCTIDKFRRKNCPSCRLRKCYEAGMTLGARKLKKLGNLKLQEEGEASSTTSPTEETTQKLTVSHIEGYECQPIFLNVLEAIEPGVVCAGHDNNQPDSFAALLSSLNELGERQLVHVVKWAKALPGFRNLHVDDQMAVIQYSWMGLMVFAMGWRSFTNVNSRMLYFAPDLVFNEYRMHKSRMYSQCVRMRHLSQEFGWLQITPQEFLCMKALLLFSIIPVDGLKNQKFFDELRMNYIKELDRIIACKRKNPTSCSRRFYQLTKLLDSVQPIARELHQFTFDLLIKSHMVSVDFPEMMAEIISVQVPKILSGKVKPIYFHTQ
How it was run: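 Activation was read as beta-lactamase FRET signal from LiveBLAzer B/G substrate, added for 2 h at room temperature. Before that, GeneBLAzer AR-UAS-bla GripTite (HEK293) cells had 16 h compound exposure at 37C.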

[16] = biological target: Androgen receptor (Homo sapiens) (UniProt P10275); assay: qHTS assay to identify small molecule agonists of the androgen receptor (AR) signaling pathway using the MDA cell line (AID 743040; also: nearly all actives have a fitted effect of over 20% in size)
How it was run: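 Cells plated, 5 h at 37C/0% CO2; compound or DMSO pinned; 16 h at 37C; ONE-Glo added; luminescence measured after 30 min at room temperature. Reporter line: MDA-kb2 with MMTV-luciferase responsive to AR and GR.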

[17] = qHTS assay to identify small molecule antagonists of the androgen receptor (AR) signaling pathway using the MDA cell line - cell viability counter screen (AID 743041; also: nearly all actives have a fitted effect of over 45% in size)
How it was run: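 Cells were plated at 3,000 per well and left 5 h. Compounds in DMSO were then pinned in, followed by R1881. After 16 h at 37C, CellTiter-Fluor fluorescence gave viability.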

[18] = biological target: Androgen receptor (Homo sapiens) (UniProt P10275); assay: qHTS assay to identify small molecule antagonists of the androgen receptor (AR) signaling pathway using the MDA cell line (AID 743042; also: nearly all actives have a fitted effect of over 55% in size; also: potency is read from the fitted curve at half-maximal effect)
How it was run: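 Antagonist mode: compounds plus R1881 agonist added to MDA-kb2 AR-luc cells, incubated 16 h at 37C. Luciferase reporter luminescence quantified, with multiplexed CellTiter-Fluor readout for cell viability.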

[19] = biological target: Glucocorticoid receptor (Homo sapiens) (UniProt P04150); assay: qHTS assay to identify small molecule antagonists of the glucocorticoid receptor (GR) signaling pathway (AID 720692; active = well fitted inhibition curve with a large enough effect in the signal ratio in the repeat runs, not every such curve was filed as active; the % refers to the signal ratio; also: potency is read from the fitted curve at half-maximal effect)
How it was run: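 GR-bla HeLa cells (beta-lactamase reporter under glucocorticoid response element) were pre-plated 4 h at 37 C, treated with compounds plus 5 nM dexamethasone (final) for 18 h, then read by LiveBLAzer B/G FRET fluorescence after 2 h.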

[20] = biological target: Androgen receptor (Homo sapiens) (UniProt P10275); assay: qHTS assay to identify small molecule antagonists of the androgen receptor (AR) signaling pathway (AID 743035; active = well fitted inhibition curve with a large enough effect in the signal ratio in the repeat runs, not every such curve was filed as active; the % refers to the signal ratio)
How it was run: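 HEK293 cells stably carrying a UAS-driven beta-lactamase reporter (AR-UAS-bla GripTite) were plated for 4 h at 37C, then given compound and the agonist R1881 and incubated 16 h. Reporter activity was read by LiveBLAzer B/G FRET fluorescence after 2 h at room temperature.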

CC(C)(C)c1ccc(CN2CCN(C(c3ccccc3)c3ccc(Cl)cc3)CC2)cc1 (centres undefined)
Potency [1]: inactive | Potency [2]: inactive | Potency [3]: inactive | Potency [4]: inactive | Potency [5]: inactive | outcome [6]: inactive | Potency [7]: inactive | outcome [8]: inactive | Potency [9]: inactive | Potency [10]: inactive | Potency [11]: 5.31 µM (active) | Potency [12]: 4.22 µM (active) | Potency [13]: 8.41 µM (active) | Potency [14]: inactive | Potency [15]: inactive | Potency [16]: inactive | Potency [17]: inactive | Potency [18]: inactive

C[C@@H]1CCC2[C@@H](C)[C@@H](O)O[C@@H]3O[C@@]4(C)CC[C@@H]1[C@@]23OO4 (some centres undefined)
Potency [1]: inactive | Potency [2]: inactive | Potency [3]: inactive | Potency [4]: inactive | Potency [5]: inactive | outcome [6]: inactive | Potency [7]: inactive | outcome [8]: inactive | Potency [9]: inactive | Potency [19]: inactive | Potency [11]: 0.119 µM (active) | Potency [12]: 0.133 µM (active) | Potency [13]: 0.0473 µM (active)

CC1=C(/C=C/C(C)=C/C=C/C(C)=C/C=C/C=C(C)/C=C/C=C(C)/C=C/C2=C(C)C[C@@H](O)CC2(C)C)C(C)(C)C[C@H](O)C1
Potency [1]: inactive | Potency [2]: inactive | Potency [3]: inactive | Potency [4]: inactive | Potency [5]: inactive | outcome [6]: inactive | Potency [7]: inactive | outcome [8]: inactive | Potency [9]: inactive | Potency [19]: 23.9 µM (active) | Potency [11]: 7.5 µM (active) | Potency [12]: 13.3 µM (active) | Potency [13]: 11.9 µM (active) | Potency [14]: inactive | Potency [16]: inactive | Potency [17]: inactive | Potency [18]: 29.8 µM (active)

C[C@H]1C[C@H]2[C@@H]3CCC4=CC(=O)C=C[C@]4(C)[C@@]3(F)[C@@H](O)C[C@]2(C)[C@@]1(O)C(=O)CCl
Potency [1]: inactive | Potency [2]: inactive | Potency [3]: inactive | Potency [4]: inactive | Potency [5]: inactive | outcome [6]: inactive | Potency [7]: inactive | outcome [8]: inactive | Potency [9]: 0.0017 µM (active) | Potency [10]: inactive | Potency [11]: 18.8 µM (active) | Potency [12]: 26.6 µM (active) | Potency [13]: 23.7 µM (active) | Potency [14]: inactive | Potency [17]: inactive

CC1(C)S[C@@H]2[C@H](NC(=O)C3(N)CCCCC3)C(=O)N2[C@H]1C(=O)O
Potency [1]: inactive | Potency [2]: inactive | Potency [3]: inactive | Potency [4]: inactive | Potency [5]: inactive | outcome [6]: inactive | Potency [7]: inactive | outcome [8]: inactive | Potency [9]: inactive | Potency [10]: inactive | Potency [11]: inactive | Potency [12]: inactive | Potency [13]: inactive | Potency [14]: inactive | Potency [20]: inactive | Potency [15]: inactive | Potency [16]: inactive | Potency [17]: inactive | Potency [18]: inactive

CCCCCCCCCCCCCCCCSCC(COC)COP(=O)([O-])OCC[N+](C)(C)C (centres undefined)
Potency [1]: inactive | Potency [2]: inactive | Potency [3]: inactive | Potency [4]: inactive | Potency [5]: inactive | outcome [6]: inactive | Potency [7]: inactive | outcome [8]: inactive | Potency [9]: inactive | Potency [19]: 23.9 µM (active) | Potency [12]: inactive | Potency [13]: inactive | Potency [16]: inactive | Potency [17]: inactive | Potency [18]: inactive

OC(CN1CCCCC1)c1cc(-c2ccccc2)on1 (centres undefined)
Potency [1]: inactive | Potency [2]: inactive | Potency [3]: inactive | Potency [4]: inactive | Potency [5]: inactive | outcome [6]: inactive | Potency [7]: inactive | outcome [8]: inactive | Potency [9]: inactive | Potency [10]: inactive | Potency [11]: inactive | Potency [12]: inactive | Potency [13]: inactive | Potency [14]: inactive | Potency [20]: inactive | Potency [17]: inactive | Potency [18]: inactive

COCC(=O)Nc1cc(Sc2ccccc2)ccc1N=C(NC(=O)OC)NC(=O)OC
Potency [1]: inactive | Potency [2]: inactive | Potency [3]: inactive | Potency [4]: inactive | Potency [5]: inactive | outcome [6]: inactive | Potency [7]: inactive | outcome [8]: inactive | Potency [9]: inactive | Potency [19]: inactive | Potency [10]: inactive | Potency [14]: inactive | Potency [17]: inactive

CCCCC(F)(F)[C@@]1(O)CC[C@H]2[C@@H](CC(=O)[C@@H]2CCCCCCC(=O)O)O1
Potency [1]: inactive | Potency [2]: inactive | Potency [3]: inactive | Potency [4]: inactive | Potency [5]: inactive | outcome [6]: inactive | Potency [7]: inactive | outcome [8]: inactive | Potency [9]: inactive | Potency [10]: inactive | Potency [11]: inactive | Potency [12]: inactive | Potency [13]: inactive | Potency [14]: inactive | Potency [16]: inactive | Potency [17]: inactive | Potency [18]: inactive

CCC(Cc1c(I)cc(I)c(O)c1I)C(=O)O (centres undefined)
Potency [1]: inactive | Potency [2]: inactive | Potency [3]: inactive | Potency [4]: inactive | Potency [5]: inactive | outcome [6]: inactive | Potency [7]: inactive | outcome [8]: inactive | Potency [9]: inactive | Potency [10]: inactive | Potency [11]: inactive | Potency [12]: inactive | Potency [13]: inactive | Potency [14]: inactive | Potency [20]: inactive | Potency [15]: inactive | Potency [16]: inactive | Potency [17]: inactive | Potency [18]: inactive

COc1ccc(C(=O)CCC(=O)O)c2ccccc12
Potency [1]: inactive | Potency [2]: inactive | Potency [3]: inactive | Potency [4]: inactive | Potency [5]: inactive | outcome [6]: inactive | Potency [7]: inactive | outcome [8]: inactive | Potency [9]: inactive | Potency [10]: inactive | Potency [11]: inactive | Potency [12]: inactive | Potency [13]: inactive | Potency [14]: inactive | Potency [17]: inactive

O=C1CC[C@@H](C(=O)N2CSC[C@H]2C(=O)O)N1 ([pGlu]-[Thz]-OH)
Potency [1]: inactive | Potency [2]: inactive | Potency [3]: inactive | Potency [4]: inactive | Potency [5]: inactive | outcome [6]: inactive | Potency [7]: inactive | outcome [8]: inactive | Potency [9]: inactive | Potency [10]: inactive | Potency [11]: inactive | Potency [12]: inactive | Potency [13]: inactive | Potency [14]: inactive | Potency [20]: inactive | Potency [15]: inactive | Potency [17]: inactive | Potency [18]: inactive

CC(C)c1nc(N(C)S(C)(=O)=O)nc(-c2ccc(F)cc2)c1/C=C/C(O)CC(O)CC(=O)O (centres undefined)
Potency [1]: inactive | Potency [2]: inactive | Potency [3]: inactive | Potency [4]: inactive | Potency [5]: inactive | outcome [6]: inactive | Potency [7]: inactive | outcome [8]: inactive | Potency [9]: inactive | Potency [19]: inactive | Potency [10]: inactive | Potency [14]: inactive | Potency [17]: inactive
